Measured values from the supplement of paper PMC10127200.
Counter-ions that a name gives are not always drawn.

Legend:
Assay in all cases: Euclidean distance of Cell Painting phenotypic profile (signed KS, 77 features) to DMSO centroid (dimensionless distance); 5 or 10 uM (library dependent); higher = stronger phenotypic change vs DMSO (phenoactivity)
Conditions in all cases: 48 h
[1] = system: 786-O
How it was run: (§1)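 Library compounds were applied at 10 or 5 uM, depending on the library, with 0.1% DMSO final, for 48 h to five cancer lines and a healthy fibroblast line. After staining, cells were imaged confocally at 20X across 9 fields per well, and Harmony extracted 77 features, each scored as a signed Kolmogorov-Smirnov statistic against vehicle wells on the same plate. Phenoactivity is the Euclidean distance between each profile and the median vehicle profile, with profiles first plate-position corrected, correlation-weighted and averaged over replicates at the top dose.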

[2] = system: A549
How it was run: as §1

[3] = system: DU145
How it was run: as §1

[4] = system: FB
How it was run: as §1

[5] = system: HEPG2
How it was run: as §1

[6] = system: OVCAR4
How it was run: as §1

Row | SMILES | Euclidean distance [1] | Euclidean distance [2] | Euclidean distance [3] | Euclidean distance [4] | Euclidean distance [5] | Euclidean distance [6]
1 | CN1C(C(=O)Nc2ccccn2)=C(O)c2ccccc2S1(=O)=O [Piroxicam] | 0.732 | 0.909 | 0.966 | 0.725 | 1.06 | 0.704
2 | Cc1ccc(F)c(NC(=O)Nc2ccc(-c3cccc4[nH]nc(N)c34)cc2)c1 [Linifanib (ABT-869)] | 1.23 | 2.53 | 1.64 | 1.81 | 4.87 | 1.29
3 | COCCCN1CCC(NC(=O)c2cc(Cl)c(N)c3c2OCC3)CC1 [Prucalopride Succinate] | 0.846 | 1.22 | 1.04 | 1.4 | 0.733 | 1.47
4 | Oc1ccc([C@H]2COc3cc(O)ccc3C2)cc1 [Equol] | 1.09 | 1.52 | 1.04 | 1.35 | 0.768 | 1.72
5 | CCCCOc1nc(N)c2c(n1)N(Cc1cccc(CN3CCCC3)c1)CC(=O)N2 | 1.32 | 0.517 | 0.661 | 0.941 | 0.589 | 1
6 | CN1CC[C@H](c2c(O)cc(O)c3c(=O)cc(-c4ccccc4Cl)oc23)[C@H](O)C1 [Flavopiridol HCl] | 3.1 | 3.15 | 3.43 | 3.29 | 2.41 | 3.45
7 | C[C@H]1O[C@@H](O[C@H]2[C@@H](O)C[C@H](O[C@H]3[C@@H](O)C[C@H](O[C@H]4CC[C@@]5(C)[C@H](CC[C@@H]6[C@@H]5C[C@@H](O)[C@]5(C)[C@@H](C7=CC(=O)OC7)CC[C@]65O)C4)O[C@@H]3C)O[C@@H]2C)C[C@H](O)[C@@H]1O [Digoxin] | 6.92 | 5.56 | 6.87 | 4.48 | 3.09 | 6.68
8 | N[C@H](CO)C(=O)O [(R)-Serine] | 1.31 | 1.48 | 0.909 | 0.797 | 0.786 | 1.43
9 | O=C(c1ccc(NS(=O)(=O)c2cccc3cccnc23)cc1)N1CCN(CC2CC2)CC1 [Mitapivat] | 1.26 | 0.913 | 1.1 | 1.04 | 1.09 | 1.47
10 | CN1CCc2c(c3ccccc3n2Cc2ccc(C(=O)NO)cc2)C1 [Tubastatin A HCl] | 0.602 | 0.832 | 0.783 | 1.34 | 0.601 | 0.657
11 | Cc1nn(-c2ccccc2)c(C)c1C=NN1CCN(Cc2ccccc2)CC1 | 1.24 | 1.25 | 0.724 | 0.733 | 1.16 | 1.34
12 | Cc1cccc(Nc2nc(-c3ccncc3)cs2)c1 | 3.35 | 3.77 | 4.06 | 3.02 | 1.11 | 1.73
13 | O=C(Nc1cccc2c(=O)cc(-c3nnn[nH]3)oc12)c1ccc(OCCCCc2ccccc2)cc1 [Pranlukast] | 0.942 | 1.36 | 0.906 | 0.842 | 1.13 | 0.86
14 | CC(=O)Nc1ccc(CC(=O)O)cc1 [Actarit] | 1.12 | 0.862 | 0.902 | 1.09 | 0.464 | 0.872
15 | CNC(=O)c1ccc(C)c(-n2c(C)cc(OCc3ccc(F)cc3F)c(Br)c2=O)c1 | 1.33 | 1.29 | 0.844 | 1.55 | 1.94 | 1.07
16 | CC1=CC(=O)c2ccccc2C1=O [Menadione] | 1.12 | 0.782 | 0.587 | 1.16 | 0.759 | 2.12
17 | COC(=O)C1=C(C)NC(C)=C(C(=O)OCCN2CCN(C(c3ccccc3)c3ccccc3)CC2)C1c1cccc([N+](=O)[O-])c1 (configuration not stated) [Manidipine 2HCl] | 1.93 | 2.35 | 1.3 | 1.11 | 1.84 | 1.95
18 | CCN(CC)CCOC(=O)C1(C2CCCCC2)CCCCC1 [Dicyclomine HCl] | 1.23 | 1.1 | 1.39 | 1.16 | 1.04 | 1.43
19 | CC(C)CC(=O)Nc1cncc(-c2ccc3[nH]nc(-c4nc5cncc(-c6cccc(F)c6)c5[nH]4)c3c2)c1 | 5.07 | 2.79 | 4.73 | 4.58 | 4.73 | 3.42
20 | CC[C@H](C)C[C@H](C)CCCCCCCCC(=O)N[C@H]1C[C@@H](O)[C@@H](NCCN)NC(=O)[C@@H]2[C@@H](O)CCN2C(=O)[C@H]([C@H](O)CCN)NC(=O)[C@H]([C@H](O)[C@@H](O)c2ccc(O)cc2)NC(=O)[C@@H]2C[C@@H](O)CN2C(=O)[C@H]([C@@H](C)O)NC1=O [Caspofungin Acetate] | 2.18 | 0.866 | 1.51 | 2.42 | 1.15 | 1.86
21 | CCCN1CCCC[C@H]1C(=O)Nc1c(C)cccc1C [Ropivacaine Mesilate] | 0.655 | 0.72 | 1.14 | 0.717 | 0.914 | 0.946
22 | Nc1cc(F)ccc1NC(=O)/C=C/c1cnn(C/C=C/c2ccccc2)c1 | 1.54 | 1.02 | 0.877 | 2.44 | 1.27 | 0.895
23 | CCOC(=O)[C@@H](N)Cc1ccc(-c2cc(O[C@H](c3ccc(Cl)cc3-n3ccc(C)n3)C(F)(F)F)nc(N)n2)cc1 [Telotristat Etiprate (LX 1606 Hippurate)] | 3.69 | 1.52 | 2.43 | 2.23 | 1.13 | 1.3
24 | CCCC(=O)Nc1ncnc2c1ncn2[C@@H]1O[C@@H]2COP(=O)(O)O[C@H]2[C@H]1OC(=O)CCC [Dibutyryl-cAMP (Bucladesine)] | 1.05 | 0.792 | 0.663 | 0.745 | 0.883 | 1.53

Row | SMILES | Euclidean distance [1] | Euclidean distance [2] | Euclidean distance [3] | Euclidean distance [4] | Euclidean distance [5] | Euclidean distance [6]
25 | COCCCN1CCC(NC(=O)c2cc(Cl)c(N)c3c2OCC3)CC1 [Prucalopride Succinat] | 0.911 | 0.777 | 0.699 | 0.581 | 0.684 | 0.827
26 | NC[C@H]1O[C@H](O[C@H]2[C@H](O)[C@@H](O[C@H]3O[C@H](CO)[C@@H](O)[C@H](N)[C@H]3O)[C@H](N)C[C@@H]2N)[C@H](O)[C@@H](O)[C@@H]1O [Kanamycin sulfate] | 1.57 | 0.801 | 1.16 | 0.974 | 2.18 | 1.35
27 | CCc1cc2c(cc1CC)CC(NC[C@H](O)c1ccc(O)c3[nH]c(=O)ccc13)C2 [Indacaterol Maleate] | 0.915 | 0.63 | 1.14 | 1.67 | 0.818 | 1.02
28 | Oc1ccc(/C=C/c2cc(O)cc(O)c2)cc1 [Resveratrol] | 2.22 | 1.93 | 1.94 | 1.74 | 0.81 | 1.92
29 | Nc1nc(Cl)nc2c1ncn2[C@H]1C[C@H](O)[C@@H](CO)O1 [Cladribine] | 2.58 | 3.28 | 2.27 | 3.14 | 2.67 | 3.21
30 | COc1ncnc(NS(=O)(=O)c2ccc(N)cc2)c1OC [Sulfadoxine] | 0.66 | 1.24 | 0.743 | 0.491 | 0.397 | 1.39
31 | Oc1cc(O)c2c(c1)O[C@H](c1ccc(O)c(O)c1)[C@H](O)C2 [(-)Epicatechin] | 1.1 | 0.627 | 0.705 | 1.15 | 0.982 | 1.04
32 | O=C(Nc1ccc(O)cc1)c1ccccc1O [Osalmid] | 1.02 | 0.634 | 1.01 | 1.27 | 0.744 | 0.853
33 | CO[C@@]1(NC(=O)C(C(=O)O)c2ccc(O)cc2)C(=O)N2C(C(=O)O)=C(CSc3nnnn3C)CO[C@@H]21 (some centres not stated) [Latamoxef sodium] | 1.53 | 0.777 | 1.09 | 0.907 | 0.797 | 1.39
34 | CO[C@@H]1[C@@H](OC(N)=O)[C@@H](O)[C@H](Oc2ccc3c(O)c(NC(=O)c4ccc(O)c(CC=C(C)C)c4)c(=O)oc3c2C)OC1(C)C [Novobiocin Sodium] | 0.865 | 0.868 | 0.814 | 1.04 | 0.385 | 1.19
35 | CC(=O)OCC1=C(C(=O)O)N2C(=O)[C@@H](NC(=O)CSc3ccncc3)[C@H]2SC1 [Cephapirin Benzathine] | 1.51 | 0.954 | 0.791 | 1.16 | 0.75 | 0.965
36 | Cc1ccc([N+](=O)[O-])cc1S(=O)(=O)N(C)/N=C/c1cnc2ccc(Br)cn12 | 3.41 | 4.67 | 2.87 | 2.69 | 2.06 | 4.4
37 | CN(C)CCC(c1ccc(Br)cc1)c1ccccn1 (configuration not stated) [Brompheniramine hydrogen maleate] | 1.21 | 0.63 | 1.13 | 1.18 | 0.5 | 1.36
38 | CC(NC(=O)c1ccccc1/N=C/c1c(O)ccc2ccccc12)c1ccccc1 (configuration not stated) [Sirtinol] | 0.539 | 0.747 | 0.686 | 0.99 | 2.2 | 0.857
39 | O=C(Nc1ccccc1)c1cc([N+](=O)[O-])ccc1Cl | 0.848 | 0.897 | 0.645 | 1.15 | 0.832 | 1.2
40 | O=c1ccc2ccc(O)c(O)c2o1 [Daphnetin] | 1.49 | 0.859 | 0.975 | 1.15 | 1.18 | 0.972
41 | O=C(NS(=O)(=O)c1ccc(Br)s1)c1ccc(Cl)cc1Cl [Tasisulam] | 1.38 | 0.993 | 1.21 | 0.939 | 1.22 | 1.66
42 | Cc1nc(NC(=O)N2CCC[C@H]2C(N)=O)sc1-c1ccnc(C(C)(C)C(F)(F)F)c1 [Alpelisib (BYL719)] | 1.4 | 1.45 | 1.3 | 2.29 | 1.09 | 2.02
43 | Cc1ncc(C[n+]2csc(CCO)c2C)c(N)n1 [Thiamine HCl (Vitamin B1)] | 1.43 | 0.642 | 0.753 | 0.562 | 1.12 | 1.21
44 | CN(Cc1cnc2nc(N)nc(N)c2n1)c1ccc(C(=O)N[C@@H](CCC(=O)O)C(=O)O)cc1 [Methotrexate disodium] | 2.05 | 3.23 | 0.912 | 0.603 | 1.47 | 2.39
45 | Nc1nc(N)c2nc(-c3cccc(O)c3)cnc2n1 | 0.828 | 1.47 | 1.28 | 2.43 | 0.858 | 1.9
46 | CC(C)c1nc(CN(C)C(=O)N[C@@H](CCN2CCOCC2)C(=O)N[C@H](CC[C@H](Cc2ccccc2)NC(=O)OCc2cncs2)Cc2ccccc2)cs1 [Cobicistat (GS-9350)] | 2.05 | 2.31 | 1.67 | 1.66 | 1.23 | 1.96
47 | COc1ccc(CC(C)(C)NC[C@H](O)c2cc(O)cc3c2OCC(=O)N3)cc1 [Olodaterol hydrochloride] | 1.07 | 0.364 | 1.21 | 1.12 | 0.379 | 1.1
